Compounds with a hit are over-represented: about 18% of the library has one in this group of screens.
TDP1 block = TDP1 (human) enzyme inhibition; Q9NUW8; recombinant TDP1, AlphaScreen DNA substrate cleavage; Potency, µM (doses to about 130 µM), for inactives: at the highest dose activity change, negative = inhibition, most hits filed as inhibitors; 350,000 tested, 0.28% active; further: nearly all actives have a fitted effect of over 40% in size
Target sequence (Q9NUW8 whole entry, looked up): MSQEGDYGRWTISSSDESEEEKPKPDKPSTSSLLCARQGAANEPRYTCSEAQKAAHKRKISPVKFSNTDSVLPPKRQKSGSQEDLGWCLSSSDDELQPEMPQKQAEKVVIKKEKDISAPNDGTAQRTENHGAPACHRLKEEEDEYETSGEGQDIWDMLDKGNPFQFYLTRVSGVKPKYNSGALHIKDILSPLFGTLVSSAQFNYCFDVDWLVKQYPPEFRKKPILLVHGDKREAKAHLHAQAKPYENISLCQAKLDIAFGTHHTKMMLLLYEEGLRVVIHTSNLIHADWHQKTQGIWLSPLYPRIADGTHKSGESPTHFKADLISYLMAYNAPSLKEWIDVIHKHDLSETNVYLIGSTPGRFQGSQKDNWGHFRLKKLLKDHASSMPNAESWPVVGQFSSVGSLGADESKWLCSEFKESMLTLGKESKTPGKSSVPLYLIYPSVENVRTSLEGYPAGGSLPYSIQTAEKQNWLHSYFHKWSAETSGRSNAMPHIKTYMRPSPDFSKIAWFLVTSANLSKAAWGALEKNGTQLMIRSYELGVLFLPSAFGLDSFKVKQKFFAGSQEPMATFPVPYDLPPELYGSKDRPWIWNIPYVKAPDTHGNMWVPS
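E. coli-derived human Tdp1, 1 nM final. Cpd preinc 15 min RT; substrate 15 nM final, 5 min RT; AS bead mix 10 ug/ml final, 10 min RT. Signal loss = tyrosine-FITC cleavage. No-enzyme wells = max signal.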
VDR inhibitor = blocks the human vitamin D receptor; P11473; VDR-SRC2-3 peptide fluorescence polarization, 2 h; Potency, µM, inactives show max response, negative = inhibition, most hits filed as inhibitors; 400,000 tested, 0.93% active; AID 504847
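Signal is fluorescence polarization, reporting how far test compounds block the interaction of VDR with the SRC2-3 coregulator peptide after a 2 h room-temperature incubation.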
DT40 TDP1 CPT = DT40-hTDP1 cell growth loss with CPT. chicken DT40 Tdp1-/-;hTDP1 cells + 20 nM CPT, ATP luminescence, 48 h. Potency, µM (top dose mostly 46.2 µM), inactives show top-dose activity change, negative = growth inhibition, hits mostly inhibitors. 420,000 tested, 12% active; further: nearly all actives have a fitted effect of over 55% in size
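Chicken DT40 Tdp1-/- cells stably complemented with human TDP1 were seeded at 400 cells/well in medium containing 20 nM camptothecin, exposed to pin-transferred compounds, and grown at 37 °C for at least 48 hr. Viability was read as ATP luminescence.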
PLK1 PBD inh = PLK1 (human) polo-box domain binding inhibition | Potency, µM, for inactives: max response, negative = inhibition, actives largely listed as inhibitors | 360,000 tested, 2.8% active | Plk1 PBD binding of FITC phosphopeptide, fluorescence polarization; further: series mostly up to about 57 µM; nearly all actives have a fitted effect of over 65% in size
GCN5L2 inh = GCN5L2 (KAT2A) acetyltransferase inhibition. GCN5L2 HAT assay, ThioGlo1 CoA-SH fluorescence. AID 504327. 390,000 tested, 0.21% active. Potency, µM (series often up to 58.9 µM), without a hit: at the highest dose activity change, negative = inhibition, hits mostly inhibitors. Q92830
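Fluorescence readout, Ex340nm/Em540nm: ThioGlo1 (50uM final) reacts with free CoA thiol released as 20nM GCN5L2 acetylates H3(1-25) peptide (75uM) using acetyl-CoA (70uM). Compound and enzyme sat 15 min beforehand; 20 min room-temperature reaction.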
DT40 TDP1 no CPT = qHTS for Inhibitors of human tyrosyl-DNA phosphodiesterase 1 (TDP1): qHTS in cells in absence of CPT | DT40 Tdp1-/- hTDP1 cells, no CPT, ATP luminescence, 48 h | Potency, µM (doses to about 46.2 µM), for inactives: top-dose activity change, negative = growth inhibition, hits mostly inhibitors | 420,000 tested, 15% active | AID 686978, 2013; further: nearly all actives have a fitted effect of over 55% in size
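Growth kinetics read by CellTiter-Glo luminescence after ≥48 hr at 37 °C. Cells: DT40 Tdp1-/- stably carrying human TDP1, 400 per well, compound exposure in the absence of CPT (DMSO vehicle).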
* hit, by the source's call; ? = inconclusive; / = not tested or not shown; [ ] = remark or other dose. The call rests on the fitted dose curve; in most records, active means well fitted curve in the direction sought with a large enough effect; inconclusive means small, poorly fitted or top-dose-only effect, or another doubt; inactive means no such curve, though single readings can be large; an effect the other way counts as inactive or inconclusive. On the % scale 0 is the no-effect control and ±100 the full control effect; potency means the concentration at half of the fitted maximal effect.

SMILES	TDP1 block	VDR inhibitor	DT40 TDP1 CPT	PLK1 PBD inh	GCN5L2 inh	DT40 TDP1 no CPT
CCOCCCNC(=O)C1CCN(c2nn3cc(-c4ccc(F)cc4)nc3s2)CC1	0.0%	16.7%	20.6µM*	/	-3.9%	14.6µM*
COc1cccc2c1cc1c(=O)n(CC(=O)N3CCN(c4cc(Cl)ccc4C)CC3)nc(C)n12	7.8%	17.2%	-15.1%	/	0.2%	-22.4%
Cc1ccc(Cl)cc1N1CCN(C(=O)CSc2cc(=O)n(C)c3ccccc23)CC1	2.3%	-15.8%	14.6µM*	/	-22.2%	7.31µM*
Cc1ccc(/C=C/C(=O)NCc2ccccn2)o1	14.1µM*	-0.8%	?	?	-23.7%	-11.9%
Cc1cc(C)nc(/N=C(\N)Nc2ccccc2-c2ccccc2)n1	6.0%	-1.3%	16.4µM*	-10.7%	-4.0%	11.6µM*
Cc1cnc(C)c(-c2cc(F)cc3c2OC(CNC(=O)C2CCOC2)C3)n1 (stereo not drawn)	/	/	-1.4%[9.04 µM]	/	/	1.9%
CC(Oc1cccc(Cl)c1)C(=O)Nc1ccc(S(=O)(=O)N(C)C2CCN(C)CC2)cc1 (stereo not drawn)	1.3%	-3.0%	?	-6.6%	-7.0%	?
Cc1ccc(N2C3=C(C(=O)CC(C)(C)C3)C(c3cn(C)nc3C)C3=C2CC(C)(C)CC3=O)cc1	/	20µM*	14.6µM*	3.77µM*	/	13µM*
CC1(C)Cc2c(c(N3CCOCC3)nc3sc4c(NCCN)ncnc4c23)CO1	/	-14.4%	?	-1.2%	/	?
c1ccc(-c2nc(-c3ccncc3)n[nH]2)nc1	1.2%	-12.2%	-14.2%	-1.1%	2.0%	-27.2%
CCCCNC(=O)c1cccc2c(=O)c(C)c(-c3ccccc3)oc12	2.7%	7.8%	?	-18.4%	-0.7%	?
COc1ccc(-c2n[nH]c(C(F)(F)F)c2-c2cc3ccccc3o2)c(O)c1	1.0%	18.3%	13µM*	-0.7%	-15.5%	14.6µM*
COCCNC(=O)C1(C)CCN(Cc2ccc3ccccc3c2Br)C1 (stereo not drawn)	/	/	29.1µM*	-19.1%	/	10.3µM*
Cc1ccc(N=C2S/C(=C\c3cn(CC(=O)O)c4ccccc34)C(=O)N2C)cc1	6.3%	?	-0.9%	-24.5%	-10.1%	?
Cc1ccc(S(=O)(=O)N2CCN(C(=O)c3cc(S(=O)(=O)N(C)C)ccc3N3CCCC3)CC2)c(C)c1	0.0%	0.3%	?	-0.7%	-2.6%	16.4µM*
Cc1cccc(CNC(=O)c2cnn(-c3nccc(-c4ccccc4F)n3)c2C)n1	/	/	8.4%[9.04 µM]	/	/	-1.4%
CC1(C)CCC[C@@](C)([C@H]2CC[C@]3(C)[C@@H]2[C@H](O)CC2[C@@]4(C)CC[C@H](O)C(C)(C)[C@@H]4[C@@H](O)C[C@]23C)O1 (stereo partly drawn)	5.6%	-5.5%	/	/	0.0%	/
Cn1nnc(NC(=S)NC(=O)Cc2ccccc2)n1	3.6%	-7.7%	-18.5%	-15.8%	3.7%	?
O=C(N/N=C/c1ccccc1Cl)c1[nH]c2ccc(Br)cc2c1-c1ccccc1	0.6%	-10.7%	1.3µM*	29.1%	-10.0%	0.651µM*
Cc1ccc(S(=O)(=O)CCC(=O)N2CCN(c3ccccc3O)CC2)cc1	0.8%	18.9%	-14.8%	-11.1%	-5.1%	3.5%
CCN(CC)S(=O)(=O)c1cc(NC(=O)c2cc(-c3ccccn3)nc3ccccc23)ccc1C	5.1%	-12.5%	23.1µM*	0.3%	-14.7%	14.6µM*
CCn1ncc(S(=O)(=O)Nc2cc(Cl)ccc2C)c1C	1.4%	9.6%	-5.1%	-23.4%	-6.6%	-0.5%
CCn1c2ccccc2c2cc(CN3CCN(Cc4cc(OC)c(O)c(OC)c4)CC3)ccc21	0.4%[12.3 µM]	-15.3%	10.3µM*	/	3.5%	10.3µM*
Cc1cccc(CCNC(=O)CCc2c(C)nc3c(c(C)nn3-c3ccccc3)c2C)c1	0.0%	-6.8%	11.6µM*	/	4.2%	14.6µM*
CCCCN(C=O)c1c(CC)nc2c(OCCC)cccn12	/	/	-55.5%	-10.4%	/	?
CC(C)(C)c1cc(-c2nc(N)nc(N)n2)c(O)c(C(C)(C)C)c1	-3.2%	-0.4%	?	-7.3%	-25.1%	?

Source: PubChem (National Center for Advancing Translational Sciences (NCATS))
